Screening results from PubChem BioAssay.
Sampled rows, rich in hits. Any-hit rate of the full collection: about 4%.
NLRP3 yeast inh = blocks the NALP3 inflammasome reconstituted in yeast; inhibition, % at 10 µM; Yeast reconstituted NLRP3/ASC/caspase-1, beta-gal luminescence, 24 h; 0.39% of 330,000 active;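 active = inhibition of 50% or more; inactive = inhibition below 50%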
TIM10 inh = inhibits growth of TIM10 yeast strain. inhibition, % at 10 µM. AID 463195. 1.4% of 330,000 active. S. cerevisiae TIM10 strain growth, BacTiter-Glo luminescence, 24 h;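 active = inhibition of 40% or more at the single tested concentration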;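 also: wild-type TIM10 isogenic control strain grown at permissive 25 °C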
tim10-1 inh = growth inhibitors of tim10-1 mutant yeast | inhibition, % at 20 µM | S. cerevisiae tim10-1 ts strain growth, BacTiter-Glo, 24 h | 2.2% of 330,000 active;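 active = inhibition of at least 40%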;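 also: mutant grown at 25 °C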
NALP1 yeast inh = inhibitors of NALP1 inflammasome in yeast; S. cerevisiae NALP1/ASC/caspase-1 growth, X-gal OD620, 72 h; inhibition, % at 10 µM; 0.61% of 280,000 active; AID 2071; in the data active = inhibition mostly above about 24%, no sharp cut-off; inactive = mostly below about 32%
tim23-1 inh = tim23-1 yeast growth inhibition | S. cerevisiae tim23-1 growth, BacTiter-Glo luminescence, 24 h | inhibition, % at 20 µM | 1.3% of 330,000 active | AID 463212;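 active = growth inhibition of the mutant yeast at or above 50%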;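 also: temperature-sensitive mutant grown at 25 °C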
tim10-1 conf = tim10-1 yeast growth inhibition, confirmed | shares compounds with tim10-1 inh | AID 463213 | 56% of 7,400 active | inhibition, % at 20 µM | S. cerevisiae tim10-1 ts strain growth, BacTiter-Glo, 24 h;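 active = inhibition of yeast growth at or above a set limit in either of two repeat tests at 20 µM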;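 also: tim10-1 mutant grown at permissive 25 °C to find synthetic lethal compounds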
tim10 confirm = TIM10 yeast growth inhibition, confirmed. shares compounds with TIM10 inh. S. cerevisiae tim10 strain growth, BacTiter-Glo luminescence, 24 h. inhibition, % at 10 µM. 63% of 4,600 active. AID 463215;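 active = inhibition of yeast growth at or above a set limit in either of two replicates at 10 µM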; also: this counterscreen used the strain with wild-type TIM10
tim23-1 conf = tim23-1 yeast growth inhibition, confirmed. shares compounds with tim23-1 inh. S. cerevisiae tim23-1 growth, BacTiter-Glo luminescence, 24 h. inhibition, % at 20 µM. 83% of 4,400 active. AID 463218;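 active = inhibition above about 39% in either of two replicate wells at 20 µM, limit read from the data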;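 also: temperature-sensitive tim23-1 mutant grown at 25 °C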
A number is an active result; 0 = inactive; - = no result shown.

SMILES	NLRP3 yeast inh	TIM10 inh	tim10-1 inh	NALP1 yeast inh	tim23-1 inh	tim10-1 conf	tim10 confirm	tim23-1 conf
O=C(O)C1CCN(S(=O)(=O)c2ccc(N3CCC(O)CC3)c([N+](=O)[O-])c2)CC1	0	0	0	0	0	-	-	-
C[C@@H]1CC=C[C@H]2[C@H]1C(=O)N(Cc1ccccc1)[C@H]2c1ccc2ccccc2c1Br	0	65	69	-	64	73	56	71
O=C(NCCc1ccccc1)c1cccc(N2CCCC2=O)c1	0	0	0	0	0	-	-	-
Cc1cccc(NC(=O)Cc2coc3ccc4ccccc4c23)n1	0	0	46	0	51	36	-	56
CCCCNC(=S)NNc1c(Cl)cc(Cl)cc1Cl	0	0	0	0	0	-	-	-
Cc1cc(C)n2nc(SC(C)C(=O)N3CC(C)OC(C)C3)nc2n1 (stereo not drawn)	0	0	0	-	0	-	-	-
CCc1ccc(CNC(=O)CCC(=O)N2Cc3cccc(OC)c3Oc3ncccc32)cc1	0	0	0	0	0	-	-	-
CCOC(=O)C1CCN(S(=O)(=O)c2ccc(NC(=O)c3ccco3)cc2)CC1	0	66	69	0	65	62	55	69
NC(=O)c1ccc(NC(=O)COC(=O)C2COc3ccccc3O2)cc1 (stereo not drawn)	0	0	0	-	0	-	-	-
Cc1cccc(NC(=O)/C(C#N)=C/c2ccccc2Cl)n1	0	42	52	0	71	0	32	62
CCN(CC)c1ccc(/C=N/NC(=S)NCc2ccco2)cc1	0	46	42	0	51	34	0	40
COC(=O)c1ccc(N2CCCCC2)c(NC(=O)c2ccco2)c1	0	0	0	0	0	-	-	-
CCC(=O)Nc1cccc(C(=O)c2ccccc2)c1	0	0	0	0	0	-	-	-
CCCCCCC(=O)N(O)C1CC(=O)N(c2ccc(Cl)cc2)C1=O (stereo not drawn)	0	0	0	0	0	-	-	-
CN1CCN(/N=C/c2ccc(N(c3ccccc3)c3ccccc3)cc2)CC1	0	0	50	0	76	0	-	0
O=C(CCCSc1ccc(Cl)cc1)Nc1ccccc1O	0	0	0	0	0	-	-	-
CCCC[n+]1c2ccccc2cc2ccccc21	0	74	71	0	65	70	69	64
O=C1/C(=C/c2cccc(F)c2)Oc2cc(O)ccc21	0	0	51.7	0	51.5	38.8	-	70.8
CCCN(CC(=O)Nc1ccccc1C)C(=O)CCCNC(=O)c1ccc(Cl)cc1	0	0	0	-	0	-	-	-
COCCN(Cc1nc2ccccc2c(=O)[nH]1)C(=O)COc1cccc(C(C)=O)c1	0	0	0	-	0	-	-	-
O=C1CC(c2ccc(Cl)cc2)CC(O)=C1C=NCCO (stereo not drawn)	0	0	0	0	0	-	-	-
CC(/C=N/n1c(COc2ccccc2)n[nH]c1=S)=C\c1ccccc1	0	0	43.3	0	50.6	0	-	50.0
COc1ccc(NC(=O)/C(Cl)=C(/Cl)S(=O)Cc2ccccc2Cl)cn1 (stereo not drawn)	0	55	42	0	79	0	84	0
O=C(COc1cccc(C(F)(F)F)c1)Nc1ccc(S(=O)(=O)N2CCCC2)cc1	0	68.2	50.2	0	0	53.4	50.6	-
CC(=O)c1ccc(N2CCN(C(=O)C3CCN(S(=O)(=O)c4cccs4)CC3)CC2)cc1	0	0	0	0	0	-	-	-
SMILES	NLRP3 yeast inh	TIM10 inh	tim10-1 inh	NALP1 yeast inh	tim23-1 inh	tim10-1 conf	tim10 confirm	tim23-1 conf
Cc1c(Cl)cccc1N=Cc1ccc([N+](=O)[O-])s1	0	83	67	0	65	61	65	76
O=C(NC1CCCCCC1)c1c(O)c2cccc3c2n(c1=O)CCC3	-	-	-	0	-	-	-	-
O=C(/C=C/Sc1ccccc1)c1ccc(Cl)cc1	0	0	51	0	59	47	-	46
Cc1ccc(-c2nnc(C)c(N3CCCC3)n2)cc1	0	0	42	0	54	0	-	69
O=C(N/N=C\c1ccc([N+](=O)[O-])s1)c1cncc(Br)c1	0	55	45	0	69	35	51	69
CCc1sc(C(=O)Nc2ncccc2C)cc1C	0	0	0	0	0	-	-	-
COc1cccc2oc3ccc(C#Cc4ccccn4)cc3c(=O)c12	0	56	41	0	75	53	38	70
COc1ccc(-c2cc(-c3cc(C)ccc3O)[nH]n2)cc1	0	51	52	0	69	45	45	0
Cc1cc(C)nc(NC(=O)c2ccc(COc3ccccc3Cl)cc2)c1	0	0	0	0	0	-	-	-
NN(Cc1ccccc1)C(=S)Nc1ccc(Cl)c(Cl)c1	0	50	41	0	71	66	51	69
CCC(C)(C)c1ccc(OCCN2C(=O)NC(C)(C)C2=O)cc1	0	0	0	0	0	-	-	-
C=C1CCN(C(CC(C)C)C(=O)OC)S(=O)(=O)c2ccccc21 (stereo not drawn)	0	0	0	0	0	-	-	-
Cc1ccc(SCc2[nH]nc3c2C(c2ccco2)C(C#N)=C(N)O3)cc1 (stereo not drawn)	0	0	70.8	0	68.2	55.0	-	50.5
COc1ccc(-c2sc3ccccc3c2-c2ccc(O)cc2)cc1	0	0	0	-	0	-	-	-
CCOc1ccccc1CNC(=O)C1CCCN(c2nnc(C)c3c(C)n(-c4ccccc4)nc23)C1 (stereo not drawn)	0	0	0	0	0	-	-	-
COc1ccc(C(=O)c2c(C(F)(F)F)oc3c2C(=O)c2ccccc2C3=O)cc1	0	51	55	0	79	52	76	73
CC(Nc1ccc(Cl)cc1)c1cc(Cl)ccc1O (stereo not drawn)	0	0	66	0	64	58	-	52
CN(C)c1ccc(N=Cc2nc(-c3ccccc3)oc2OC(=O)c2ccccc2)cc1	0	0	0	0	0	-	-	-
CC1=NN(c2ccccc2)C(=O)/C1=C\c1ccc(Br)s1	0	0	42	0	57	39	-	67
COc1ccc(NC(=S)Nc2ccc(C)c(Cl)c2)cc1OC	0	0	0	0	0	-	-	-
Cc1ccccc1S(=O)(=O)Oc1ccc2ccc(O)cc2c1	0	0	0	0	0	-	-	-
COc1ccc(OCc2cc(/C=N\NC(=O)c3ccccc3)ccc2OC)cc1	0	0	49	0	52	0	-	45
c1ccc(Nc2nc(-c3cccnc3)cs2)nc1	0	0	0	0	0	-	-	-
